Several values for one entry are separate records, joined by “and”; a condition that tells them apart may be missing. Identical values can stand only once. In all, about 370,000 compounds went through this assay and about 3,700 (1%) were called active.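 How the source made its calls: active means activation above the mean over all tested compounds plus 3 SD (cut at about 0.9% in these data); inactive means the rest.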 Many of the other results were omitted from the sample, so actives are more common in it than they were. Where a structure was tested more than once in an assay, its records may differ in their call.
system: Nuclear hormone receptor DAF-12 (Strongyloides stercoralis); test: ssDAF-12 driven luciferase reporter activation – cell-based, luminescence, HEK293, GRIP1 co-expression, lit1-tk-luc, primary screen (AID 652126); conditions: HEK293 ssDAF-12/GRIP1 lit1-tk-luc reporter, at 6.8 µM, stronger effect = higher value, % of 3 µM dafachronic acid response;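 further: 0% = DMSO-only wells and 100% = 3 µM delta7-dafachronic acid wells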

Row | Structure (SMILES) | activation
1 | Cc1ccccc1CSc1nnc(Cn2c(=O)sc3ccccc32)n1C | -1.22% (inactive)
2 | Clc1ccc(Nc2nc(-c3cccs3)cs2)nc1 | 1.83% (active)
3 | CCc1ccc(-c2nnn(Cc3nc4ccccc4s3)n2)cc1 | -0.71% (inactive)
4 | CCC(C)(C)NC(=O)CN(C(=O)CCC(=O)Nc1cc(C)ccn1)c1ccc2c(c1)OCCO2 | -1.73% (inactive)
5 | Oc1ccccc1-c1cc(-c2ccc(Cl)cc2)n[nH]1 | 3.08% (active)
6 | CCOc1ncccc1C(=O)Nc1ccc(S(=O)(=O)Nc2nc(C)cc(C)n2)cc1 | -0.22% (inactive)
7 | CCS(=O)(=O)N1Cc2ccccc2CC1C(=O)Nc1nc2ccc(F)cc2s1 (configuration not stated) | 0.55% (inactive)
8 | Cc1c(NC(=O)C(=O)N/N=C/c2cccs2)c(=O)n(-c2ccccc2)n1C | -1.41% (inactive)
9 | O=C(c1cc(-c2ccc(O)cc2)on1)N1CCOCC1 | 1.22% (active)
10 | CCC(NC(=O)c1cc(COc2ccc(F)c(F)c2)on1)c1ccncc1 (configuration not stated) | -0.62% (inactive)
11 | Fc1ccc2nc(COCc3nc4ccc(F)cc4[nH]3)[nH]c2c1 | -1.23% (inactive)
12 | CN(C)CC(=O)N[C@@H]1C[C@@H]2O[C@H](CO)CC[C@@H]2O[C@@H]1CCc1ccc(C#Cc2ccccc2)cc1 | -1.63% (inactive)
13 | Cc1c(C(C)c2ccccc2O)[nH]c2ccccc12 (configuration not stated) | -0.11% (inactive)
14 | COc1ccc(C#CCNCc2ccc(OC)cc2OC)cc1 | -1.38% (inactive)
15 | O=C(Nc1ccc2sc3ccccc3c(=O)c2c1)c1ccccc1Cl | 1.16% (active)
16 | Cn1c(NC(=O)c2ccccc2)nc2ccccc21 | 1.7% (active)
17 | CCOC(=O)c1c(CC(C)C)csc1/N=C/C1=C(O)CCCC1=O | -1.42% (inactive)
18 | Cc1ccc(NC(=O)c2csc3c2CCCC3)cc1 | 1.46% (active)
19 | Cn1c(NCc2cccnc2)nc2cc(-c3ccc(F)cc3)sc2c1=O | -1.06% (inactive)
20 | COC(=O)[C@]12C[C@H](CC(=O)NCc3cccc4ccccc34)C(=O)N(CCc3ccc(OC)c(OC)c3)C1=C[C@H](C1CCCC1)O[C@@H]2C | -0.95% (inactive)
21 | COc1ccccc1CCNC(=O)C1CCN(c2nc(C)cc(C)n2)CC1 | -1.36% (inactive)
22 | c1coc(CCNc2ncnc3ccc(-c4ccc5c(c4)OCO5)cc23)c1 | -0.09% (inactive)
23 | Nc1[nH]c(/C=C2/CCCCC2n2[nH]c(=O)n(-c3ccccc3)c2=O)c(Cc2ccccc2)[n+]1Cc1ccccc1 (configuration not stated) | -1.51% (inactive)

Row | Structure (SMILES) | activation
24 | CN(C(N)=NC(=O)/C=C/c1ccccc1)C(C#Cc1ccccc1)Cc1ccccc1 (configuration not stated) | -1.31% (inactive)
25 | CCn1c(SCC(C)=O)nc2sc3c(c2c1=O)CCCC3 | -2.16% (inactive)
26 | NCC(=O)c1cccc2ccc[n+]([O-])c12 | -0.72% (inactive)
27 | N#Cc1c(C(F)(F)F)cc(-c2ccc(Cl)cc2)nc1SCC(=O)O | 1.77% (active)
28 | C/C(=N\NC(=S)NC1CCCCC1)c1ccc(C)o1 | -2.41% (inactive)
29 | Cc1ccc(Cn2cc(COC(=O)N(C)Cc3ccccc3)nn2)cc1 | -0.46% (inactive)
30 | Cc1c[nH]c2cccc(-c3ccc(Cl)cc3)c12 | -0.3% (inactive)
31 | O=C(Nc1ccc2c(c1)CCC2)c1ccc(Br)s1 | 1.14% (active)
32 | O=S(=O)(c1ccc(OCC(O)CN2CCN(c3ccccc3Cl)CC2)cc1)N1CCOCC1 (configuration not stated) | -1.31% (inactive)
33 | O=C(OCC#CCSc1nnc(-c2ccco2)o1)c1ccc(F)cc1 | -0.22% (inactive)
34 | CN(C)/C=C1/C(=O)Nc2ccccc21 | 1.06% (active)
35 | O=C(NC1CCCCN(Cc2cccc(C(F)(F)F)c2)C1=O)c1ccccc1I (configuration not stated) | -1.74% (inactive)
36 | Cc1ccc(-c2nc(C3CCCN(S(=O)(=O)c4ccc(Br)s4)C3)no2)cc1 (configuration not stated) | -1.49% (inactive)
37 | CCOC(=O)c1nnn(CC(=O)Nc2cccc(F)c2)c1C(=O)OCC | -1.33% (inactive)
38 | C=C(C)C#CC(Cc1ccccc1)N(CC1CC1)/C(N)=N/C(=O)OCc1ccccc1 (configuration not stated) | -1.98% (inactive)
39 | Cc1ccc(/C=C/C(=O)O)cc1S(=O)(=O)N1CCC(Cc2ccccc2)CC1 | -1.4% (inactive)
40 | COc1ccc(S(=O)(=O)/N=C2\C=C(NS(=O)(=O)c3ccccc3)C(=O)c3ccccc32)cc1 | 1.6% (active)
41 | Nn1c(SCC(=O)N2c3ccccc3Sc3ccccc32)nnc1-c1n[nH]c2c1CCC2 | -1.79% (inactive)
42 | CCOc1ccc(Oc2c(Cl)cnn(-c3ccc(C)cc3)c2=O)cc1 | -1.17% (inactive)
43 | CC(C)CNC(=O)OCc1cn(Cc2ccc(F)cc2)nn1 | -0.96% (inactive)
44 | CCOC(=O)c1csc(NC(=O)C2CCCN(S(=O)(=O)c3ccc(Cl)s3)C2)n1 (configuration not stated) | -2.1% (inactive)
45 | CC(C)(C)NC(=O)C(c1cccnc1)N(C(=O)c1cnco1)c1ccc(C(C)(C)C)cc1 (configuration not stated) | -2.05% (inactive)
46 | COc1ccccc1C1=Nc2cccc3cccc(c23)N1 | -1.81% (inactive)

Row | Structure (SMILES) | activation
47 | COCCCNc1nc2ccccc2nc1NS(=O)(=O)c1ccc(F)cc1 | -0.23% (inactive)
48 | O=C(CSc1nc2ccccc2s1)NN=Cc1ccc(O)cc1O | -1.4% (inactive)
49 | Clc1ccc(Nc2ccc3ccccc3n2)cc1 | 2.58% (active)
50 | OC(COc1ccc2ccccc2c1)CN1CCOCC1 (configuration not stated) | 0.96% (active) and -0.96% (inactive)
51 | Nc1nc(Nc2ccccc2F)nc(NC2CCCCC2)c1[N+](=O)[O-] | -0.48% (inactive)
52 | Clc1ccc(-c2cc(-c3ccccn3)on2)c(Cl)c1 | 1.28% (active)
53 | COc1cc(NC(=O)C2CCCN(S(=O)(=O)c3ccc(C(C)(C)C)cc3)C2)cc(OC)c1 (configuration not stated) | -0.79% (inactive)
54 | COc1cccc(Cn2cc(COC(=O)Nc3ccc(F)cc3)nn2)c1 | -0.68% (inactive)
55 | COc1ccc(-n2c(SCC(=O)Nc3ccc4c(c3)OCCO4)nnc2-c2ccc(Cl)cc2)cc1 | -1.63% (inactive)
56 | CCOc1ccc(NC(=O)c2ccc(NC(=O)CN3C(=O)C(=O)N(CC(C)C)C3=O)cc2)cc1 | -0.14% (inactive)
57 | C[C@H](C(=O)N(C)c1ccccc1)[C@@H](O)c1ccc2ccccc2c1 | -0.52% (inactive)
58 | CSc1nc(C)nc(C2CC2)c1C#N | -1.49% (inactive)
59 | Cc1ccc(NC(=O)Nc2cc(C)nn2-c2ccccc2)cc1 | -0.89% (inactive)
60 | O=C(Nc1ccccc1[N+](=O)[O-])C1C(c2ccccc2)=C1c1ccccc1 | -1.13% (inactive)
61 | C=CCN1C(=O)[C@@H](CC(=O)N2CCN(C(=O)OCC)CC2)[C@]2(C(=O)OCC)CCCCC/C=C/12 | -1.02% (inactive)
62 | CC(C)Cc1cc(C(=O)Nc2cc(Br)ccc2O)no1 | -1.29% (inactive)
63 | Cc1cc(OCc2cc(C(=O)NCc3cc(C(C)C)no3)no2)cc(C)c1Cl | 1.55% (active)
64 | Cc1sc2nc(SCC(=O)c3ccc(O)c(O)c3)n(Cc3ccco3)c(=O)c2c1C | -1.42% (inactive)
65 | CC(CNC(=O)c1ccc(N)cc1)NC(=O)c1ccc(N)cc1 (configuration not stated) | -1.71% (inactive)
66 | CCOc1ccc(-n2c(SCC(=O)Nc3cc(C)c(NC(=O)c4ccccc4)cc3OC)nnc2-c2cccs2)cc1 | -1.35% (inactive)
67 | FC(F)(F)c1cccc(NC(=S)OC2CCC23CCC(c2ccccc2)CC3)c1 (configuration not stated) | -0.81% (inactive)
68 | Cc1ccc(NC(=O)CSc2nnc(COc3ccccc3C)o2)cc1 | -1.56% (inactive)
69 | CC1CC(C)CN(CCCNC(=O)c2csc3c2CCCCC3)C1 (configuration not stated) | -1.8% (inactive)

Row | Structure (SMILES) | activation
70 | Cc1ccc(-n2cc3ccc([N+](=O)[O-])cc3n2)cc1 | 1.77% (active)
71 | CC(C)(C)OC(=O)NCc1cc(F)ccc1/C=C/S(=O)(=O)NCCc1ccccc1 | -1.87% (inactive)
72 | COc1ccc(-c2csc(C(O)c3cccc(Cl)c3)n2)cn1 (configuration not stated) | -1.06% (inactive)
73 | COc1ccc(C(C(=O)NCc2ccccc2)n2c(=O)c(-c3ccccc3)nc3ccccc32)cc1 (configuration not stated) | -0.84% (inactive)
74 | CCC(=O)OCCCN1C(=O)CCC12CCC(c1ccccc1)CC2 (configuration not stated) | -0.68% (inactive)
75 | COc1ccc(/C=C(/NC(=O)c2ccco2)C(=O)Nc2ccc(C(C)=O)cc2)cc1 | -1.1% (inactive)
76 | Cc1c(C(N)=O)sc2ncn(CCOc3ccccc3)c(=O)c12 | -2.14% (inactive)
77 | COc1ccccc1NC(=O)c1ccc(C)s1 | 1.3% (active)
78 | Clc1ccc(-c2cc(C3CCNCC3)[nH]n2)c(Cl)c1 | -1.62% (inactive)
79 | COc1ccc(Cn2ccc3ccc(-c4ccc5ccn(Cc6ccccc6C)c5c4)cc32)cc1 | -0.43% (inactive)
80 | C#CCNC(=O)C[C@H]1C[C@@]2(C(=O)OC)C(=C[C@H](C(C)C)O[C@@H]2C2CC2)N(Cc2ccco2)C1=O | -1.02% (inactive)
81 | N#Cc1ccccc1OC[C@@H](O)CN1CCC(C(O)(c2ccccc2)c2ccccc2)CC1 | -0.74% (inactive)
82 | CS(=O)(=O)N(CC(=O)N/N=C/c1ccccn1)c1ccc(Oc2ccccc2)cc1 | -0.77% (inactive)
83 | O=S1(=O)CC(N2CCN(CCO)CC2)CN1Cc1cn(Cc2ccc(Cl)cc2)nn1 (configuration not stated) | -0.54% (inactive)
84 | COc1ccc(/C=C/c2c(-c3cccc(C)c3)oc3ccc(-c4ccc5c(c4)OCO5)cc23)cc1 | -1.12% (inactive)
85 | COc1ccc(NCCc2ccccn2)cc1 | 1.17% (active)
86 | CCC(=O)Nc1ccc2c(c1)C(=O)N(C)[C@@H]1CC[C@@H](CC(=O)NCCc3ccccc3)O[C@H]1CO2 | -0.55% (inactive)
87 | Cc1cc(Cl)ccc1NNC(=O)c1snnc1C | 2.01% (active)
88 | CC(CCN1CCC(C(O)(c2ccccc2)c2ccccc2)CC1)Oc1ccc(Cl)cc1 (configuration not stated) | -0.71% (inactive)
89 | Cc1ccc(-n2c(SCC(=O)Nc3ccc(S(=O)(=O)Nc4nccs4)cc3)nnc2-c2ccccn2)cc1 | -0.88% (inactive)
90 | O=C(NCCCc1ccccc1)[C@H](Cc1ccccc1)NC1(C(=O)NCCc2c[nH]c3ccccc23)CCC1 | -0.89% (inactive)
91 | COc1ccc(-c2cc(C(=O)NC(Cc3c[nH]c4ccccc34)C(=O)O)c(C)o2)cc1OC (configuration not stated) | 0.94% (active)
92 | CCCNC(=O)Nc1ccc2c(c1)C(=O)N(C)[C@H]1CC[C@H](CC(=O)NCC3CCCCC3)O[C@@H]1CO2 | -1.84% (inactive)

From PubChem BioAssay AID652126 (The Scripps Research Institute Molecular Screening Center, 2013)
